Values joined by “and” are separate entries in the source; they are usually repeats but may differ in a detail not shown here. Equal entries are not always repeated. Results filed as inconclusive are left out. Unmarked numbers belong to inactive results. Active and inactive are the calls of the source. The call rests on the fitted dose curve; in most records, active means well fitted inhibition curve with a large enough effect; inconclusive means small, poorly fitted or top-dose-only effect; inactive means flat fitted curve, though single readings scatter. Where a SMILES comes first, the peptide text is derived from it. Bridges are numbered along the chain shown (N, C = ends). [ ]: non-standard residue; d: D form. The star is where a group is joined. X1 = CCC(C)C(N)C1=NC(C(=O)*)CS1; dOrn = NCCC[C@@H](N)C(=O)O
Tested on: CRL-7250
Assay: Cytotoxic Profiling of Annotated Libraries Using Quantitative High-Throughput Screening (AID 1296008); further: nearly all actives have a fitted effect of over 60% in size
Conditions: Five cell lines viability, CellTiter-Glo ATP luminescence, 48-72 h; max response: stronger effect = lower value
Method in brief: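 Cells exposed to compounds for 48 or 72 hr at 37 degrees Celsius. Viability read as ATP-coupled luminescence with CellTiter-Glo after 10 min at room temperature.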
On the % scale 0 is the no-effect control and ±100 the full control effect.

| Structure (SMILES) | outcome | max response |
| --- | --- | --- |
| COc1ccc2cc(OCC3(C(=O)O)CN(C(=O)c4ccc(F)cc4)C3)ccc2c1 | inactive | – |
| C=C1CC/C=C(/CO)C(=O)C[C@@H]2[C@@H]1CC2(C)C | inactive | – |
| C1CCN2CC3C[C@@H](CN4CCCC[C@@H]34)[C@H]2C1 | – | 3.38% |
| C[C@@H]1O[C@@H](O[C@H]2[C@H](OC(=O)[C@]34CCC(C)(C)C[C@H]3C3=CCC5[C@@]6(C)CC[C@H](O[C@@H]7O[C@H](CO[C@@H]8OC[C@H](O)[C@H](O)[C@H]8O)[C@@H](O)[C@H](O)[C@H]7O)C(C)(C)C6CC[C@@]5(C)[C@]3(C)C[C@H]4O)OC[C@@H](O)[C@@H]2O)[C@H](O)[C@H](O)[C@H]1O[C@@H]1OC[C@H](O)[C@H](O[C@@H]2OC[C@@H](O)[C@H](O)[C@H]2O)[C@H]1O (stereo not given in full) | – | -0.806% |
| CC(=O)OC[C@@]12[C@H](O)C[C@]3(C)C(=CCC4[C@@]5(C)CC[C@H](O[C@@H]6O[C@H](C(=O)O)[C@@H](O[C@@H]7O[C@H](CO)[C@@H](O)[C@H](O)[C@H]7O)[C@H](O)[C@H]6O[C@@H]6O[C@H](CO)[C@@H](O)[C@H](O)[C@H]6O)[C@](C)(CO)C5CC[C@]43C)[C@@H]1CC(C)(C)[C@@H](OC(C)=O)[C@@H]2O (stereo not given in full) | inactive | – |
| COc1cc2c(cc1OC)CN(C(=O)[C@@H](NCc1ccncc1)C(C)(C)C)CC2 | inactive | – |
| CC(C)C(=O)O[C@@H]1[C@@H](O)[C@@H](O[C@H]2O[C@H](CO)[C@@H](O)[C@H](O)[C@H]2O)O[C@H](CO)[C@H]1O | – | -2.11% |
| CCC(C)C(N)C1=NC(C(=O)N[C@@H](CC(C)C)C(=O)N[C@H](CCC(=O)O)C(=O)N[C@H](C(=O)N[C@H]2CCCCNC(=O)[C@H](CC(N)=O)NC(=O)[C@@H](CC(=O)O)NC(=O)[C@H](Cc3cnc[nH]3)NC(=O)[C@@H](Cc3ccccc3)NC(=O)[C@H]([C@@H](C)CC)NC(=O)[C@@H](CCCN)NC2=O)[C@@H](C)CC)CS1 (stereo not given in full) (X1-L[dE]IK[dOrn]I[dF]H[dD]N; lactam 4-C) | – | 2.99% and -28% |
| CNc1nc(Nc2cnn([C@H]3CCN(C4COC4)C[C@@H]3F)c2Cl)ncc1C(F)(F)F | – | -6.85% and -3.81% |
| C=C(C)C1CC2(CO)C(=CC1=O)CCC(O)C2C (stereo not given) | – | 3.39% |
| C=C1CCC2[C@@](C)(C=O)CCC[C@]2(C)[C@H]1CC/C(C)=C/CO (stereo not given in full) | inactive | – |
| CCC(=O)O[C@]1(C(=O)CCl)[C@@H](C)C[C@H]2[C@@H]3C[C@H](F)C4=CC(=O)C=C[C@]4(C)[C@@]3(F)[C@@H](O)C[C@@]21C | – | -3.75% |
| CCCOc1ccn2c(C(C)=O)cc(-c3ccccc3S(C)(=O)=O)c2c1 | inactive | – |
| CC(=O)OC[C@@]12[C@@H](OC(C)=O)C[C@@H](C)[C@](C)([C@@H]3C[C@H]4C=CO[C@H]4O3)[C@H]1CCC[C@]21CO1 | – | 0.841% |
| O=C1NC(Cc2ccc(O)cc2)C(=O)N2CCCC12 (stereo not given) | – | -11.1% |
| CC(=O)N[C@H]1[C@H](O[C@H]2CC[C@@]3(C)C(CC[C@]4(C)C3CC=C3C5CC(C)(C)CC[C@]5(C(=O)O)[C@H](O[C@@H]5O[C@H](CO)[C@@H](O)[C@H](O)[C@H]5O)C[C@]34C)C2(C)C)O[C@H](CO[C@@H]2OC[C@H](O)[C@H](O)[C@H]2O[C@@H]2OC[C@@H](O)[C@H](O)[C@H]2O)[C@@H](O)[C@@H]1O (stereo not given in full) | inactive | – |
| C=CC1(C)CC2=CCC3C(C)(C(=O)O)CCCC3(C)C2CC1OC(C)=O (stereo not given) | inactive | – |
| COc1cccc(-c2ccc([C@@H](Oc3cc(-c4ccc(C[C@H](N)C(=O)O)cc4)nc(N)n3)C(F)(F)F)cc2)c1 | inactive | – |
| O=C(O[C@@H]1O[C@H](CO)[C@@H](O)[C@H](O)[C@H]1O)c1c(O)cc(O)cc1/C=C/c1ccccc1 | – | 2.06% |
| CC1[C@@H](O)[C@@H](O)C2[C@]3(C)C(C[C@H]4OC(=O)[C@H](O)[C@]1(O)[C@@]24C)C(C)(O)C[C@H](O)[C@H]3O (stereo not given in full) | inactive | – |

| Structure (SMILES) | outcome | max response |
| --- | --- | --- |
| O=C1NC(=Nc2ccccc2F)S/C1=C\c1ccc(C(=O)O)cc1 | – | -10.7% |
| C[C@@H](OC(=O)/C=C/c1ccc(O)cc1)C1=C[C@]2(C=C[C@@H]3C(C(=O)O)=CO[C@@H](O[C@@H]4O[C@H](CO[C@@H]5O[C@H](CO)[C@@H](O)[C@H](O)[C@H]5O)[C@@H](O)[C@H](O)[C@H]4O)[C@@H]32)OC1=O | – | 1.07% |
| C[C@@H]1O[C@@H](O[C@H]2[C@H](O)[C@@H](C(=O)O)O[C@@H](O[C@H]3CC[C@@]4(C)C(CC[C@]5(C)C4CC=C4C6CC(C)(C)CC[C@]6(C(=O)O)CC[C@]45C)C3(C)C)[C@@H]2O[C@@H]2O[C@H](CO)[C@@H](O)[C@H](O)[C@H]2O)[C@H](O)[C@H](O)[C@H]1O (stereo not given in full) | inactive | – |
| Cc1cccc(-c2[nH]c(CNc3ccccc3F)nc2-c2ccc3ncnn3c2)n1 | inactive | – |
| Nc1ncnc2c1ncn2[C@H]1CCCO1 | – | -0.0341% |
| O=C(c1ccc(C#Cc2cccc(F)c2)cn1)N1CC2CC2C1 (stereo not given) | inactive | – |
| CC[C@H]1OC(=O)C[C@@H](O)[C@H](C)[C@@H](O[C@@H]2O[C@H](C)[C@@H](O)[C@H](N(C)C)[C@H]2O)[C@@H](CCN2C[C@H](C)C[C@H](C)C2)C[C@@H](C)C(=O)/C=C/C(C)=C/[C@@H]1CO[C@@H]1O[C@H](C)[C@@H](O)[C@@H](OC)[C@H]1OC | – | 1.46% |
| CN[C@@H]1[C@@H](O)[C@@H](O[C@@H]2[C@@H](O)[C@H](O[C@H]3O[C@H](CN)[C@@H](O)[C@H](O)[C@H]3O)[C@@H](N)C[C@H]2NC(=O)[C@@H](O)CN)OC[C@]1(C)O | – | -2.08% |
| Cc1nnc(C(C)C)n1C1CC2CCC(C1)N2CC[C@H](NC(=O)C1CCC(F)(F)CC1)c1ccccc1 (stereo not given in full) | inactive | – |
| CC1CCC2C(C)(C)CC(C)(CO)C2(O)C1C(=O)O (stereo not given) | – | 0.69% |
| CC/C=C\C[C@H]1C(=O)C=C[C@@H]1CCCCCCCC(=O)O | – | 4.76% |
| C/C=C/C1=CC2=C(CO1)C(=O)[C@](C)(O)[C@H](OC(=O)c1c(O)cc(OC)c(O)c1C)C2 | – | 2.48% |
| CCC(NC(=O)CC(NC(=O)C(CO)NC(=O)C(CC)NC(=O)c1ccc[nH]1)c1ccccc1)C(=O)O (stereo not given) | – | -9.47% |
| CCCCCCc1cccc(NC(=O)[C@H](N)CCP(=O)(O)O)c1 | inactive | – |
| COC(=O)CC[C@@H](C)[C@H]1CC[C@H]2[C@@H]3CC(=O)[C@H]4C[C@H](OC(C)=O)CC[C@]4(C)[C@H]3CC[C@]12C | – | -2.01% |
| O=C1[C@H](O[C@@H]2O[C@H](CO)[C@@H](O)[C@H](O)[C@H]2O)Oc2ccccc2N1O | – | 1.51% |
| COC1=CC(=O)C[C@@H](C)[C@]12Oc1cc(OC)cc(OC)c1C2=O | – | -2.71% |
| OC[C@H]1O[C@@H](OC(CCCCc2ccc(O)cc2)CCc2ccc(O)cc2)[C@H](O[C@@H]2OC[C@](O)(CO)[C@H]2O)[C@@H](O)[C@@H]1O (stereo not given in full) | – | 3.53% |
| CC1=C2[C@@H]([C@H](C)CC[C@H]2/C=C(\C)C(=O)O)[C@H](O)C1 | – | 0.252% |
| CC1(C)CC2C3=CCC4C5(C)CCC(OC6OC(C(=O)O)C(O)C(O)C6OC6OC(CO)C(O)C(O)C6OC6OC(CO)C(O)C(O)C6O)C(C)(CO)C5CCC4(C)C3(C)CCC2(C)C(OC2OCC(O)C(OC3OC(CO)C(O)C(O)C3O)C2O)C1O (stereo not given) | – | 2.95% |

From PubChem BioAssay (NCATS)
